# Experimental data reported in article PMC4102417.
# Test system: murine 3T3 fibroblasts
# Assay: primary screen, percent viability or growth; higher = less effect of the substance
# Method: Similarly, for measuring the cytotoxicity concentration (CC50) for 3T3 fibroblast cells, cultures were incubated with drugs for 72 hours and developed using Alamar Blue (Alamar Biosciences Inc, Sacramento, CA) as previously described.
row,SMILES,Mammalian (3T3) cell % growth at 10 uM [%]
1,COC(=O)C1(C)CCCC2(C)c3ccc(O)c(C(C)C)c3CCC12 (stereo not shown),38.5
2,Cc1cccc2c3c(ccc12)C1=C(C(=O)C3=O)[C@@H](C)CO1,77.1
3,COc1cc2c(cc1OC)C1C(=O)c3ccc4oc(C(C)C)cc4c3OC1CO2 (stereo not shown),39.7
4,O=c1cc(-c2ccccc2)oc2c(O)c(O)ccc12,72.6
5,CN(C)CCCN1c2ccccc2Sc2ccc(Cl)cc21,99.3
6,CNc1ccc(C(=O)CC(O)CCC(C)C2OC(=O)CC(O)CC(=O)CC(O)CC(O)CC(O)CC(O)CC3(O)CC(O)C(C(=O)OC)C(CC(O[C@@H]4O[C@H](C)[C@@H](O)[C@H](N)[C@@H]4O)/C=C/C=C/C=C/C=C\C=C/C=C/C=C/C2C)O3)cc1 (stereo partly shown),97.3
7,N[C@H](C(=O)O)[C@@H]1CC(Cl)=NO1,48.2
8,C[C@@H]1C[C@@H]([C@H](O)CC2CC(=O)NC(=O)C2)C(=O)[C@@H](C)C1,36.9
9,CC(=O)O[C@]1(C(C)=O)CC[C@H]2[C@@H]3C=C(Cl)C4=CC(=O)CC[C@]4(C)[C@H]3CC[C@@]21C,97.4
10,CN(C)CCCN1c2ccccc2CCc2ccc(Cl)cc21.Cl,84.6
11,C=CC(C1=CC(=O)C(OC)=CC1=O)c1ccc(O)cc1 (stereo not shown),94.8
12,COc1c(-c2coc3cc4c(cc3c2=O)CC(O)C(C)(C)O4)ccc2c1C=CC(C)(C)O2 (stereo not shown),59
13,COC1=CC(=O)C(O)=C/C1=C\C=C\c1ccccc1,0.8
14,CC12C=CC(=O)C=C1CCC1C2CCC2(C)C(=O)CCC12 (stereo not shown),72.1
15,C[C@@](Cc1ccc(O)c(O)c1)(NN)C(=O)O,17.7
16,Cl.Fc1ccc(C2CCNCC2COc2ccc3c(c2)OCO3)cc1 (stereo not shown),100
17,C=CC(C1=CC(=O)C=CC1=O)c1ccccc1 (stereo not shown),97.5
18,CC(=O)N1CCN(c2ccc(OC[C@H]3CO[C@](Cn4ccnc4)(c4ccc(Cl)cc4Cl)O3)cc2)CC1,100
19,COc1cc2ccc(=O)oc2c(O)c1O,100
20,Clc1ccc2c(c1)C(N1CCNCC1)=Nc1ccccc1O2,98

row,SMILES,Mammalian (3T3) cell % growth at 10 uM [%]
1,Nc1nc(N)c2nc(-c3ccccc3)c(N)nc2n1,72.7
2,CCC1(O)C(=O)OCc2c1cc1n(c2=O)Cc2cc3cc(O)ccc3nc2-1 (stereo not shown),23.9
3,C=C1C(=O)C23C(O)C1CCC2C12COC3(O)C(O)C1C(C)(C)CCC2O (stereo not shown),0.2
4,O=c1c(-c2ccc(O)cc2)coc2cc(O)cc(O)c12,100
5,CC(=O)Oc1ccc2c(c1)CCC1C2CCC2(C)C1CC(OC(C)=O)[C@@H]2OC(C)=O (stereo partly shown),60.7
6,CSc1ccc2c(c1)N(CCC1CCCCN1C)c1ccccc1S2 (stereo not shown),45.7
7,CCCCCC(=O)O[C@]1(C(C)=O)CC[C@H]2[C@@H]3CCC4=CC(=O)CC[C@]4(C)[C@H]3CC[C@@]21C,100
8,Cc1coc2c1C(=O)C(=O)c1c-2ccc2c1CCCC2(C)C,44.3
9,COC(=O)c1cc(O)c(=O)c2c(O)c(O)ccc2c1,92.2
10,CC[C@@H](C(=O)[C@@H](C)[C@@H](O)[C@H](C)CCc1ccc(C)c(O)c1C(=O)O)[C@H]1O[C@](CC)([C@H]2CC[C@](O)(CC)[C@H](C)O2)C[C@@H]1C,50.1
11,CCCCCCCCCCCCCC(=O)O[C@@H]1[C@@H](C)[C@@]2(O)[C@@H](C=C(CO)C[C@]3(O)C(=O)C(C)=C[C@@H]23)[C@@H]2C(C)(C)[C@]12OC(C)=O,89.2
12,Oc1ccc(O)cc1,93.9
13,O[C@H]1[C@H]2c3cc4c(cc3CN3CCC(=C[C@@H]1O)[C@H]23)OCO4,29.6
14,COc1ccc2cc1Oc1ccc(cc1)C[C@H]1c3c(cc4c(c3Oc3cc5c(cc3OC)CCN(C)[C@@H]5C2)OCO4)CCN1C,33.1
15,O=c1c(O)c(-c2ccc(O)c(O)c2)oc2c(O)c(O)cc(O)c12,54.6
16,C=CC(C)(O)CCC1C(=C)CC(OC(C)=O)C2C(C)(C)CCCC12C (stereo not shown),63.7
17,O=C(O)/C=C/c1ccc(O)c(O)c1,2.5
18,C[C@H]1CC[C@]2(NC1)O[C@H]1C[C@H]3[C@@H]4CC[C@H]5C[C@@H](O[C@@H]6O[C@H](CO)[C@H](O[C@@H]7O[C@H](CO)[C@@H](O)[C@H](O[C@@H]8OC[C@@H](O)[C@H](O)[C@H]8O)[C@H]7O[C@@H]7O[C@H](CO)[C@@H](O)[C@H](O)[C@H]7O)[C@H](O)[C@H]6O)CC[C@]5(C)[C@H]4CC[C@]3(C)[C@H]1[C@@H]2C,0.1
19,CCCCc1oc2ccccc2c1C(=O)c1cc(I)c(OCCN(CC)CC)c(I)c1.Cl,86.7
20,Oc1ccc2c(c1)O[C@H](c1ccc(O)c(O)c1)[C@@H](O)C2,97.8
